Screening data: PubChem BioAssay, Broad Institute
DUX4 inh: blocks DUX4-driven transcriptional activation. 293T-iDUX4 ZSCAN4-Gaussia luciferase reporter, 24 h; stronger effect = lower value. activity change, negative = inhibition, % (concentration not given with the values). 37,000 tested, 0.8% active;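 active = mean inhibition of at least 10% in the main channel, exceeding the control channel by a set limit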;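 also: 0% = median of neutral control wells and -100% = median of positive control wells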
* marks the source's active call; other numbers are inactive results; ! = not confirmed by another sample. Shown is part of a subset that was picked to be rich in hits.

SMILES | DUX4 inh
CN1CCCCN2[C@H](C1)[C@@H](c1ccc(C#CC3(O)CCCC3)cc1)[C@@H]2CO | -8.9
COc1ccc2c3c([nH]c2c1)[C@@H](CO)NCC31CN(S(=O)(=O)c2cccc(C)c2)C1 | 4.9
CC(C)NC(=O)N1CCCCN2[C@H](C1)[C@@H](c1ccc(C#Cc3ccccc3F)cc1)[C@@H]2CO | -46.8*
CS(=O)(=O)N1[C@H](CO)[C@@H](c2ccc(C#CC3CCCC3)cc2)[C@@H]1C#N | 1.6
O=C(c1cccc(F)c1)N1CC[C@@H]2[C@H]1c1cc(-c3cccc(F)c3)ccc1N[C@@H]2CO | 2.3
Cc1ccccc1-c1ccc2c(c1)O[C@@H](CN(C)Cc1ccncc1)[C@@H](C)CN([C@@H](C)CO)S2(=O)=O | 0.0
O=C(c1ccncc1)N1C[C@@H]2[C@H](c3ccccc31)[C@H](CO)N2C(=O)Nc1cccc(F)c1 | -0.4
COc1ccccc1CNC(=O)C[C@@H]1C[C@H]2c3cc(NC(=O)Nc4ccccc4F)ccc3O[C@H]2[C@H](CO)O1 | -8.9
CN(C)C(=O)c1ccc(-c2ccc(C3[C@@H]4CN(Cc5cncnc5)C[C@H]3N4)cc2)cc1 (stereo partly drawn) | 17.3
O=C(C[C@@H]1C=C[C@H](NC(=O)CCN2CCCCC2)[C@@H](CO)O1)Nc1nccs1 | -6.0
C[C@@H]1CN([C@H](C)CO)C(=O)c2cccc(N(C)C)c2O[C@@H]1CN(C)C(=O)Nc1ccc(F)cc1 | -0.4
C[C@@H]1CN([C@H](C)CO)C(=O)c2c(c3ccccc3n2C)-c2ccccc2CO[C@H]1CN(C)Cc1ccc(C(F)(F)F)cc1 | 3.3
CC(C)NC(=O)N(C)C[C@H]1OCc2cn(nn2)CCCC(=O)N([C@H](C)CO)C[C@H]1C | 0.2
C[C@H](CO)N1C[C@H](C)[C@H](CN(C)S(=O)(=O)CC(F)(F)F)OCc2ccccc2-c2c(n(C)c3ccccc23)C1=O | -32.8*
Cc1cccc(S(=O)(=O)N(C)C[C@H]2OCc3ccccc3-c3c(n(C)c4ccccc34)C(=O)N([C@H](C)CO)C[C@H]2C)c1 | -28.5*
CC(=O)N1[C@H](CO)[C@H]2c3ccccc3N(C(=O)Nc3cc(F)ccc3F)C[C@H]21 | 3.7
CC(=O)N1CCCCN2[C@@H](CO)[C@H](c3ccc(C#Cc4ccccc4F)cc3)[C@@H]2C1 | -9.9
COc1ccc2c3c(n(C)c2c1)[C@@H](CO)N(C)CC31CN(C(=O)Nc2cccc(F)c2)C1 | 9.6
CO[C@@H](CN(C)S(=O)(=O)c1ccc(C)cc1)[C@H](C)CN([C@@H](C)CO)S(=O)(=O)c1cccc(Cl)c1 | -5.2
O=C(NC1CCCCC1)N1CC2(C1)[C@H](c1ccccc1)[C@H](CO)N2CC1CCCC1 | -26.1*
CCC(=O)N[C@@H]1CC[C@@H](CC(=O)NCC2CC2)O[C@H]1CO | 4.9
CO[C@H]1CN(C)C(=O)c2ccc(NC(=O)C3CCOCC3)cc2OC[C@H](C)N(C)C[C@@H]1C | -0.2
O=C1CNC[C@@H]2[C@@H](c3ccc(C#Cc4cccnc4)cc3)[C@@H](CO)N12 | -19.5*
COc1ccc2c3c(n(C)c2c1)[C@@H](CO)N(CC1CC1)CC31CCN(C(C)=O)CC1 | 13.0
C[C@H]1CN([C@@H](C)CO)C(=O)CCCn2nncc2CO[C@@H]1CN(C)C(=O)Nc1ccnc(N2CCOCC2)c1 | 4.9
SMILES | DUX4 inh
CC(=O)N1[C@H](CO)[C@@H](c2ccccc2)[C@@H]1CN(C(=O)c1ccc(F)cc1)C(C)C | 1.1
O=C(Cc1ccccc1)N1C[C@H]2[C@@H](c3ccccc31)[C@H](CO)N2S(=O)(=O)c1ccccc1 | 3.7
O=C(Cc1ccccc1)N1CC[C@@H]2[C@@H](CO)Nc3ccc(-c4ccccc4F)cc3[C@@H]21 | 8.5
O=C(c1cccnc1)N1CC[C@@H]2[C@H]1c1cc(C#Cc3cccnc3)ccc1N[C@@H]2CO | -18.4*
CCCC(=O)N1CC2(CCN(C(=O)NC(C)C)CC2)c2c([nH]c3cc(OC)ccc23)[C@H]1CO | 12.6
COCC(=O)Nc1ccc2c(c1)C(=O)N(C)[C@H]1CC[C@@H](CC(=O)NCc3ccc(OC)cc3)O[C@@H]1CO2 | 5.2
Cc1ccc(-c2ccc(C3[C@@H]4CN(Cc5cccnc5)C[C@H]3N4)cc2)cc1 (stereo partly drawn) | -22.3*!
O=C(c1cccc(F)c1)N1CC[C@@H]2[C@H](CO)Nc3ccc(C#Cc4ccc(F)cc4)cc3[C@@H]21 | -41.7*
O=S(=O)(c1ccccc1F)N1CCCCN2[C@H](C1)[C@@H](c1ccc(-c3cncnc3)cc1)[C@@H]2CO | 30.4
CCCN(C)C[C@@H]1OCCCC[C@H](C)Oc2ccc(NC(=O)CCCN(C)C)cc2C(=O)N([C@H](C)CO)C[C@@H]1C | 1.6
OC[C@H]1[C@H](c2ccc(C#Cc3ccccc3)cc2)[C@H]2CN(CC3CCOCC3)CCCCN21 | -8.1
CCCC#Cc1ccc([C@H]2[C@@H](CO)N(C(=O)C3CCOCC3)[C@H]2C#N)cc1 | -3.7
CO[C@H](CN(C)C(=O)c1cnccn1)[C@H](C)CN([C@@H](C)CO)S(=O)(=O)c1ccc(C)cc1 | -3.9
COc1ccc2c3c(n(C)c2c1)[C@@H](CO)N(C(=O)c1ccccc1)CC31CN(C)C1 | 5.9
CN(C)C(=O)c1ccc(-c2ccc([C@@H]3[C@@H](CO)N4CCCCN(CCC(F)(F)F)C[C@@H]34)cc2)cc1 | 11.1
O=C(C[C@H]1C[C@@H]2c3cc(NC(=O)Nc4ccccc4F)ccc3O[C@@H]2[C@H](CO)O1)NCc1cc(F)ccc1F | 0.5
C[C@H]1CN([C@@H](C)CO)C(=O)c2cc(NC(=O)Nc3cccc4ccccc34)ccc2O[C@H]1CN(C)C(=O)NC1CCCCC1 | -1.1
CCCNC(=O)N1CC2(C1)CN(Cc1ccccc1)[C@@H](CO)c1[nH]c3cc(OC)ccc3c12 | -10.1*
CCCC#Cc1ccc([C@H]2[C@H](CO)N3CCCCN(CC4CCOCC4)C[C@@H]23)cc1 | 12.1
Cc1ccccc1S(=O)(=O)N1C[C@@H]2N[C@H](C1)C2c1ccc(-c2cccc(C#N)c2)cc1 (stereo partly drawn) | -71.5*!
O=C(C[C@H]1CC[C@H](NC(=O)Nc2ccc(F)cc2)[C@@H](CO)O1)NCCN1CCCC1 | -1.3
Cc1cccc(-c2ccc([C@@H]3[C@@H](CO)N4CCCCN(Cc5ccncc5)C[C@H]34)cc2)c1 | -4.7
C[C@H]1CN([C@@H](C)CO)C(=O)c2c(c3ccccc3n2C)-c2ccccc2CO[C@@H]1CN(C)Cc1ccc(C(=O)O)cc1 | 16.3
COc1ccc2c3c(n(C)c2c1)[C@H](CO)N(CC1CC1)CC31CN(C(=O)c2ccc(F)cc2)C1 | -37.2*
C[C@@H]1CN([C@@H](C)CO)C(=O)Cc2cc(N(C)C)ccc2O[C@H]1CN(C)C(=O)NC1CCCCC1 | 4.8
COc1ccc2c3c([nH]c2c1)[C@H](CO)N(CC1CC1)CC31CN(C(=O)NC2CCCC2)C1 | 6.2
CC(=O)N1CC(=O)N2[C@H](C1)[C@@H](c1ccc(C#Cc3cccnc3)cc1)[C@@H]2CO | 3.1
O=C(CN1CCOCC1)N1CCCCN2[C@@H](CO)[C@@H](c3ccc(C#Cc4ccccc4F)cc3)[C@@H]2C1 | -9.2
CN1c2ccc(-c3cccc(F)c3)cc2[C@@H]2[C@@H](CCN2C(=O)C2CCOCC2)[C@@H]1CO | 7.6
